# Reference: PubChem BioAssay AID504332 (National Center for Advancing Translational Sciences (NCATS), 2011)
# The whole screen tested about 350,000 compounds, of which about 31,000 (8.9%) were called active. Roughly 15% stayed inconclusive and do not appear here. What follows is part of a selection rich in actives, with near analogues and random picks from the rest. Unmarked numbers belong to inactive results. Calls follow the shape of the dose curve; as a rule, active = well fitted inhibition curve with a large enough effect; inconclusive = small, poorly fitted or top-dose-only effect; inactive = no such curve, though single readings can be large or run the other way.
# Molecular target: Histone-lysine N-methyltransferase EHMT2 (Homo sapiens) (UniProt Q96KQ7)
# Assay: qHTS Assay for Inhibitors of Histone Lysine Methyltransferase G9a; also: nearly all actives have a fitted effect of over 75% in size
# Conditions: G9a H3K9 monomethylation, AlphaScreen, 2 h; series mostly up to 59 µM; activity, negative = inhibition: at the top concentration
# Summary of the method: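 Methyltransferase reactions run at room temperature for 2 h (20 nM enzyme, 500 nM biotin-H3K9 peptide, 20 uM SAM) after a 15 min compound preincubation; product detected by AlphaScreen beads and anti-H3K9me1 antibody.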
# % is scaled to controls: 0 for no effect and ±100 for the full control effect; potency is read from the fitted curve at half-maximal effect.
# Sequence of Histone-lysine N-methyltransferase EHMT2 (Homo sapiens) (Q96KQ7 913-1193 limits assumed): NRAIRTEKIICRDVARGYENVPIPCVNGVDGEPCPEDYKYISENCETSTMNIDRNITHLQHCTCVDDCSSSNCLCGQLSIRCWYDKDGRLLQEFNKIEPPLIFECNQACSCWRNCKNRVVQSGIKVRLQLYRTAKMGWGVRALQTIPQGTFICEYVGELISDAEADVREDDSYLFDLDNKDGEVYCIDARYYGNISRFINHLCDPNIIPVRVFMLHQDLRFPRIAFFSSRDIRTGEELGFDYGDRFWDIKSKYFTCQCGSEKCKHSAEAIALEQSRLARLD
SMILES,"activity, negative = inhibition",Potency
COc1ccc(C(=O)CN2C(=O)NC3(CCc4ccccc43)C2=O)c(OC)c1 (stereo unspecified),2.57%,
COc1cccc(C(=O)N(Cc2cccc(Cl)c2)Cc2ccco2)c1,-21.4%,
CN(CC(=O)NC1CCN(Cc2ccccc2)CC1)S(=O)(=O)c1ccc(Cl)s1,-1.26% [at 2.33 µM],
O=C(c1ccccc1)c1ccc2nc(N3CCCCC3)c3nncn3c2c1,,44.7 µM (active)
O=S(=O)(NCC(c1ccco1)N1CCOCC1)c1cc(F)ccc1F (stereo unspecified),-0.918%,
COc1ccc(N(Cc2cc3ccc(C)cc3[nH]c2=O)S(=O)(=O)c2ccccc2)cc1,13.9% [at 102 µM],
COc1ccc(C(=O)NC(=S)NC2CCCCC2)cc1,,39.8 µM (active)
Cc1cccc(C)c1N1CCN(S(=O)(=O)N2CCCCC2)CC1,50.4% [at 102 µM],
C=CCNC(=S)/N=c1/ccccn1Cc1ccccc1,,31.6 µM (active)
Cc1ccc(Cl)c(OCC(=O)N2CCc3ccccc3C2)c1,4.26% [at 102 µM],
CCOC(=O)C(C)N(c1ccccc1Cl)S(C)(=O)=O (stereo unspecified),25.6% [at 12.7 µM],
Cc1cccc(N2C(=O)CC(SC(N)=Nc3ccccc3)C2=O)c1 (stereo unspecified),-5.18% [at 102 µM],
Cn1c(-c2sc3cc(C(F)(F)F)cnc3c2-c2ccccc2)n[nH]c1=S,,2.24 µM (active)
COc1ccc(CC(=O)OC(C)C(=O)Nc2ccc(S(N)(=O)=O)cc2)cc1 (stereo unspecified),-8.93% [at 2.33 µM],
Cc1ccc(C)c2sc(NC(=O)c3ccc(S(=O)(=O)N4CCCC4)cc3)nc12,4.68%,
Cc1ccc(S(=O)(=O)NCCSc2ccccc2)cc1[N+](=O)[O-],-13.4%,
CCN1C(=NCCc2cccnc2)N[C@@H](c2ccccc2)C(C(=O)OC)=C1C,,44.7 µM (active)
COc1ccc(C(=O)N2CCN(c3ccc(C(C)=O)cc3F)CC2)cc1S(=O)(=O)NC1CC1,15.5% [at 2.33 µM],
O=S(=O)(NCc1ccc(Cl)cc1Cl)c1cccs1,14.7% [at 0.501 µM],
COc1ccc(OC)c(CCNC(=O)CCn2ccc3cc(S(=O)(=O)N4CCCC4)ccc32)c1,21.9%,
Cc1csc2nc(O)c(C(=O)NCCN3CCOCC3)c(=O)n12,-4.7% [at 102 µM],
CN(C)CCOC(=O)C(c1ccccc1)C1(O)CCCC1 (stereo unspecified),4.21% [at 2.33 µM],
CCOc1ccc(S(=O)(=O)c2cn(Cc3ccc(OC)cc3)c3ccc(F)cc3c2=O)cc1,-8%,
Cc1cccc(C(CC(=O)NCC2(c3ccccc3)CCCC2)c2ccccc2)c1O (stereo unspecified),1.08%,

SMILES,"activity, negative = inhibition",Potency
COc1ccc(Nc2ccc([N+](=O)[O-])cn2)cn1,1.56% [at 102 µM],
O=C(NCCCN1CCOCC1)c1cc(-c2ccccc2F)no1,20.4% [at 102 µM],
Cc1ccccc1-n1nc(C)c2c1N=C1C(Cl)=CC(Cl)=CN1C2c1ccc(C(=O)O)cc1 (stereo unspecified),,25.1 µM (active)
COc1ccc(CCNC(=O)COC(=O)Cc2cccc(F)c2)cc1,5.11% [at 0.501 µM],
CCOc1ccccc1NC(=O)CCn1cnnn1,-19.1%,
COc1ccc(Cl)cc1C(=O)Nc1ccc(N(C)C(C)=O)cc1,23.8%,
Cc1ccc(Cl)cc1NC(=O)CCC(=O)N1CC(C)Sc2ccccc21 (stereo unspecified),-4.93%,
COc1ccccc1Cn1c(=S)[nH]c2cc(C(=O)N3CCN(C)CC3)ccc2c1=O,19.2%,
Cc1nn(Cc2ccccc2)c(C)c1C(=O)N1CCN(CC(=O)Nc2ccccc2Cl)CC1,-4.66%,
C=CCOc1ccc(/C=C2\SC(=S)N(CCC(=O)O)C2=O)cc1,-6.64%,
CCC1=C/C(=C\c2ccc3c(c2)OCO3)C(=O)S1,,11.2 µM (active)
CC(C)CN(C(=O)CSc1nncn1C)C1CCS(=O)(=O)C1 (stereo unspecified),7.97% [at 2.33 µM],
COc1ccc2oc(=O)c(-c3cn4c(n3)sc3cc(OC)ccc34)cc2c1,-0.0294%,
C/C(=N\Nc1ncc(Cl)cc1Cl)c1ccc(S(=O)(=O)NCc2ccco2)cc1,-15.6%,
OC(COc1ccc(Br)cc1)CN1CCCC1 (stereo unspecified),2.27% [at 102 µM],
NC(=NC(=O)c1ccccc1)N1CCOCC1,3.07%,
CCOC(=O)CNC(=O)/C(=C\c1ccc(F)cc1)NC(=O)c1ccccc1,24.9% [at 12.7 µM],
CC(Sc1nnc(C2CC2)n1C1CC1)C(=O)Nc1ccc(C(N)=O)cc1 (stereo unspecified),-5.65% [at 2.33 µM],
Cc1onc(-c2ccc(F)cc2F)c1C(=O)Nc1cccc(C(F)(F)F)c1,3.49%,
CCc1noc(C)c1C(=O)NNC(=O)c1ccc(F)cc1,4.99% [at 102 µM],
O=C(COC(=O)Cn1[nH]c(=O)c2ccccc2c1=O)Nc1c(Cl)cccc1C(F)(F)F,2.11% [at 0.501 µM],
O=C(CN1CCN(Cc2ccccc2)CC1)Nc1ccc(F)c(F)c1,,7.08 µM (active)
CC(=O)Nc1ccc(NC(=O)CSc2nnnn2-c2ccccc2F)cc1,12.9% [at 102 µM],
Cc1ccc(NNC(=O)C2CCC2)cc1C,,11.2 µM (active)

SMILES,"activity, negative = inhibition",Potency
COc1ccc(CNC(=O)CSc2n[nH]c(N)n2)cc1OC,,79.4 µM (active)
CC(C)S(=O)(=O)c1oc(-c2ccc(F)cc2)nc1S(=O)(=O)c1ccc(F)cc1,-38.5%,
COC(=O)C(CC(=O)Nc1cc(C)ccc1C)Nc1ccccc1OC (stereo unspecified),-11.9% [at 2.33 µM],
O=C(Cc1ccccc1)Nc1sc2c(c1C(=O)Nc1ccc(Br)cc1)CCC2,11.7%,
CC1CN(C(=O)CN2C(=O)NC(C)(c3ccccc3)C2=O)CC(C)O1 (stereo unspecified),5.65% [at 2.33 µM],
Cc1nc2c(-c3ccccc3)c(C)nn2c(C)c1CCC(=O)NCCc1ccccc1,5.72%,
COc1ccccc1OCCOc1ccc(/C=N/n2cnnc2)cc1,-8.1% [at 12.7 µM],
COC(=O)c1ccccc1NC(=O)c1cnn(-c2ccc(F)cc2)c1-n1cccc1,-2.86%,
CN(CC(=O)Nc1cccc(F)c1)C(=O)C1=COCCO1,4.45% [at 102 µM],
CCc1cccc(NC(=O)CN(c2ccc(C)c(C)c2)S(=O)(=O)c2ccsc2C(=O)OC)c1,5.26%,
CCN(C(=O)COC(=O)Cc1c(F)cccc1Cl)c1c(N)n(Cc2ccccc2)c(=O)[nH]c1=O,1.45% [at 12.7 µM],
CN(C(=O)COc1ncnc2c1cnn2-c1ccccc1)C1CCCCC1,25.1% [at 0.0925 µM],
CCOc1ccc(Nc2nc(Cc3nnc(SCC(=O)NC4CCCC4)n3C)cs2)cc1,,28.2 µM (active)
COc1ccc(NC(=O)N2CCCn3nc(C)cc32)cc1OC,5.44%,
CCCCC(=O)Nc1ccc2c(c1)OCCO2,-36.9%,
CCSc1nc2sc3c(c2c(=O)[nH]1)CC(C)(C)OC3,7.55% [at 102 µM],
O=C(CN1CCN(S(=O)(=O)/C=C/c2ccccc2)CC1)Nc1ccc(N2CCOCC2)cc1,,35.5 µM (active)
C=CCOc1ccc(/C=C/C(=O)OCC(=O)NC(C)c2ccc(F)cc2)cc1 (stereo unspecified),-17.7% [at 102 µM],
CCOc1ccc(CN2CCN(Cc3ccc4cc(F)ccc4n3)CC2CCO)cc1 (stereo unspecified),1.12% [at 102 µM],
CC(=O)Nc1ccc(S(=O)(=O)N2CCN(CCCOc3cc(C)ccc3C)CC2)cc1,-3.97% [at 12.7 µM],
Cc1cccc2sc(N(CCCN(C)C)C(=O)CCS(=O)(=O)c3ccccc3)nc12,,22.4 µM (active)
CCOC(=O)CCCN1CC(O)=C(c2nc3ccccc3s2)C1=N,-0.107% [at 102 µM],
Cc1cccc(OCCC(=O)OCc2csc(CC(=O)Nc3ccccc3C)n2)c1,-6.68% [at 12.7 µM],
CCc1cccc(NC(=O)c2cnc(N3CCOCC3)c3ccccc23)c1,12.6%,

SMILES,"activity, negative = inhibition",Potency
Cc1ccc(-c2nn(-c3ccccc3)cc2C(=O)NC2CCC(O)CC2)cc1 (stereo unspecified),9.53% [at 2.33 µM],
CCc1ccccc1NC(=O)CSc1nnc([C@@H](NC(=O)OC(C)(C)C)C(C)C)o1,10.1% [at 2.33 µM],
Cc1cc(NC(=O)CCN2CCN(Cc3ccccc3)CC2)ccc1Br,,44.7 µM (active)
Cc1ccc(OCc2n[nH]c(=S)n2-c2ccc(C)cc2)cc1,18.9% [at 102 µM],
CCN(C(=O)Cn1c(=O)nc(-c2ccccc2)c2cc(Cl)ccc21)c1cccc(C)c1,24.8%,
COc1ccc(-c2sc3ccc(OC)cc3c2C#Cc2ccccn2)cc1,-2.78% [at 0.501 µM],
COc1cc(OC)cc(-c2c(-c3cccs3)c3cc(-c4ccc(OC)nc4)ccc3n2C)c1,0.323% [at 0.501 µM],
Cc1cc(C)cc(-c2nnc(SCC(=O)NC3CC3)o2)c1,18.2% [at 2.33 µM],
CCOc1ccc(N(CC)S(=O)(=O)N2CCCC(C(=O)NCc3ccc(SC)cc3)C2)cc1 (stereo unspecified),-30.4%,
CS(=O)(=O)c1ccc(-c2nnc(NC(=O)c3ccc4c(c3)OCCO4)o2)cc1,44.7%,
CCC(C)NC(=O)/C=C/c1ccc(S(=O)(=O)NCc2ccco2)cc1 (stereo unspecified),-28.7% [at 102 µM],
O=C(CN1CCN(c2ccc(O)cc2)CC1)Nc1cc(S(=O)(=O)N2CCOCC2)ccc1Cl,,3.16 µM (active)
O=C(O)c1cc2c(cc1NC(=O)c1c(F)cccc1Cl)OCCCO2,-15.3% [at 102 µM],
COc1ccc(Cl)cc1NC(=O)CN(C)C(=O)c1ccc2n[nH]nc2c1,15.9% [at 12.7 µM],
COc1ccccc1C1=CC(=O)C[C@H](c2ccc(F)cc2)C1,-10.3% [at 0.501 µM],
CC(Oc1ccc(F)cc1)C(=O)Nc1cc(S(=O)(=O)N2CCOCC2)ccc1N1CCN(C)CC1 (stereo unspecified),,11.2 µM (active)
O=C(Nc1ccc2nc(SCC(=O)N3CCCc4ccccc43)sc2c1)c1ccc(F)cc1,-31.9%,
Nc1ncc(S(=O)(=O)Nc2ccc(OC(F)(F)F)cc2)cn1,1.47%,
Cc1ccc2nc(S(=O)(=O)O)[nH]c2c1,,89.1 µM (active)
Cc1cc2c(=O)n(CC(=O)NCC(=O)Nc3ccc(C(C)C)cc3)cnc2s1,12.3% [at 102 µM],
CCC(=O)N1CCc2cc(S(=O)(=O)NC(C(=O)NCCc3ccc(C)cc3)C(C)C)ccc21 (stereo unspecified),0.749%,
CN(CC(=O)Nc1ccc(Cl)cc1)CC(=O)Nc1cccc2ccccc12,-44.6% [at 12.7 µM],
COc1ccc(/C=C/C(=O)c2ccc(NS(=O)(=O)c3ccc(C)cc3)cc2)cc1O,-14.7%,
O=C(Nc1nnc(S(=O)(=O)N2CCCCCC2)s1)c1cccc(Br)c1,,8.91 µM (active)
